Laboratory results taken from paper PMC7862700, “An all-to-all approach to the identification of sequence-specific readers for epigenetic DNA modifications on cytosine”.

Legend:
Experiment in all cases: DAPPL (digital affinity profiling via proximity ligation, sequencing); 10 mM Tris-HCl pH 7.5, 50 mM NaCl, 1 mM DTT, 4% glycerol, room temperature, 30 min; GST-TFs on glutathione beads, 16-mer random dsDNA library, 0.1% formaldehyde crosslink after washing; high values mean tight binding
Details in all cases: protein: recombinant; tags: N-terminal GST; dsDNA, one strand shown
FLI1 = target: T1, FLI1 (Homo sapiens, UniProt Q01543 1-452)
T1 sequence: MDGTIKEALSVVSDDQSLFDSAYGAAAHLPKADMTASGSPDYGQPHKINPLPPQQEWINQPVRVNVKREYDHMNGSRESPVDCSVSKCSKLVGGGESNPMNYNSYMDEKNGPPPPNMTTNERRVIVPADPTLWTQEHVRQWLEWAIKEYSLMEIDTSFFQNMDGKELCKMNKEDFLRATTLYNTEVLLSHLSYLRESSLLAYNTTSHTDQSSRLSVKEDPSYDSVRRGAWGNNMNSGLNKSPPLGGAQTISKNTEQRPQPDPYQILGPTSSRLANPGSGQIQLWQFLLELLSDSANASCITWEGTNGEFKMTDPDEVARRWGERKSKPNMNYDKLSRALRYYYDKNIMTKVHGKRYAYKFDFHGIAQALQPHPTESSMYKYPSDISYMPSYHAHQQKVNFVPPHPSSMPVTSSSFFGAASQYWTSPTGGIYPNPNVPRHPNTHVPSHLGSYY
How it was run: (§1)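 Binding signal is each hexamer's read frequency for a factor divided by its frequency in the tag-only sample. The factors were GST-fused human transcription factors from yeast, captured on glutathione beads, DNA-barcoded and pooled with that sample. Pools were incubated with 200 nmole of a random double-stranded 16-mer DNA library in Tris/NaCl/DTT/glycerol buffer at room temperature for 30 min, then washed, crosslinked with 0.1% formaldehyde, proximity-ligated with BsaI/T4 ligase (1 h, 37 °C), PCR-amplified and sequenced on an Illumina NextSeq500.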

ELK1 = target: T2, ELK1 (Homo sapiens, UniProt P19419 1-428)
T2 sequence: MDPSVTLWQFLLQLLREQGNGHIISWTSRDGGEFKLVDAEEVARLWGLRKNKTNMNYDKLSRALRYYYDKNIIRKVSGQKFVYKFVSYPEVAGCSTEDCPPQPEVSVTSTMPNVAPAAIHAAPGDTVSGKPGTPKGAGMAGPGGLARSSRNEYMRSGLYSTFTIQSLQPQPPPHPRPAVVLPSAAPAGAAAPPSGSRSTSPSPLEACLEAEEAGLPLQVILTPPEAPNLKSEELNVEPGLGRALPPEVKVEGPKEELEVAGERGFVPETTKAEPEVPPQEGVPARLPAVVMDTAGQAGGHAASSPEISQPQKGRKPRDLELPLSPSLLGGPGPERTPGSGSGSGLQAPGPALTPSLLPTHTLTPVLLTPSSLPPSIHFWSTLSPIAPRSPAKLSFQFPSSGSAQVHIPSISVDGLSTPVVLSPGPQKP
How it was run: as §1

GABPA = target: T3, GABPA (Homo sapiens, UniProt Q06546 1-454)
T3 sequence: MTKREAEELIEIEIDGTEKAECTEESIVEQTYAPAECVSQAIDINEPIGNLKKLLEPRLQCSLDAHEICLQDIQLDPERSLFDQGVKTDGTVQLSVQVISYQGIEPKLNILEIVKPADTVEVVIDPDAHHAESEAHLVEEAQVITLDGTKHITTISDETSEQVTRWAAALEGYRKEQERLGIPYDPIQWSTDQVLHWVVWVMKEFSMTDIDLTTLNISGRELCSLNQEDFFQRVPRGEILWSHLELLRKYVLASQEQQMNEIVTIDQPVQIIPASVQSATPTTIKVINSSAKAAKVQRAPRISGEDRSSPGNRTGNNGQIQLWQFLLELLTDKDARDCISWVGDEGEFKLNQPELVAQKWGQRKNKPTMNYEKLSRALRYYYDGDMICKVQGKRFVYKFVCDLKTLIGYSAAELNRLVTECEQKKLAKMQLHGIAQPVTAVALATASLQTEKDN
How it was run: as §1

ELF1 = ELF1 (Homo sapiens, UniProt P32519 1-619)
ELF1, sequence (P32519 whole entry): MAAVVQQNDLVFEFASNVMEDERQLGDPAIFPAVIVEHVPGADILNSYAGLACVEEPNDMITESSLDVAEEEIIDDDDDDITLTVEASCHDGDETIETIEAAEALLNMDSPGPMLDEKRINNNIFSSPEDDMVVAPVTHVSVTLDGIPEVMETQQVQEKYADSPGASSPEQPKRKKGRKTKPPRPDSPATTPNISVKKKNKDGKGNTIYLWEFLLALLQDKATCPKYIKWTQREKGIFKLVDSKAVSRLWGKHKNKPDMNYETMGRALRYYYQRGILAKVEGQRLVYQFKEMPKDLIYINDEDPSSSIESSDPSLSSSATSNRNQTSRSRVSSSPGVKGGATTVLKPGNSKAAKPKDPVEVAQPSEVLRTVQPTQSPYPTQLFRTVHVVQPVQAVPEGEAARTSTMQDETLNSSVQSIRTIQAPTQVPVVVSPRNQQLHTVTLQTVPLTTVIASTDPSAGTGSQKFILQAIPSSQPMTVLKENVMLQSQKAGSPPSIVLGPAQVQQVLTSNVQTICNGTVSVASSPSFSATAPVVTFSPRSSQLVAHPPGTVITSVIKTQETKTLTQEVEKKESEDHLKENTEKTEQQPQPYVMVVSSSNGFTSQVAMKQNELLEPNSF
How it was run: as §1

SPI1 = SPI1 (Homo sapiens, UniProt P17947 1-270)
How it was run: as §1

SPIB = SPIB (Homo sapiens, UniProt Q01892 1-262)
SPIB, sequence (Q01892 whole entry): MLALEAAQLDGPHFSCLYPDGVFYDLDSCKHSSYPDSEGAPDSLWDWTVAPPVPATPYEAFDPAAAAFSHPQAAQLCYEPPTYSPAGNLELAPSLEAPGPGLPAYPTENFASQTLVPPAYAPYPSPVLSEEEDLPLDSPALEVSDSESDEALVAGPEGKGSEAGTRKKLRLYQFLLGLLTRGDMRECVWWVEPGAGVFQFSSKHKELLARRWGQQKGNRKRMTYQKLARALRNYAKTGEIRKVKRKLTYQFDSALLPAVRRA
How it was run: as §1

FEV = target: T4, FEV (Homo sapiens, UniProt Q99581 1-238)
T4 sequence: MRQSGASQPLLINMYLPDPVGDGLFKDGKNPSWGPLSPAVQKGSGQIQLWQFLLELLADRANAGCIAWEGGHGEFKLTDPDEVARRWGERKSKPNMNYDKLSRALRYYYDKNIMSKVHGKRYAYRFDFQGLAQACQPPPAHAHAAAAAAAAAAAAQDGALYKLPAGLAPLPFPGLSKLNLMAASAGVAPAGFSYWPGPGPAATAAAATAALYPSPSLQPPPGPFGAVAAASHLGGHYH
How it was run: as §1

ETV5 = ETV5 (Homo sapiens, UniProt P41161 1-510)
ETV5, sequence (P41161 whole entry): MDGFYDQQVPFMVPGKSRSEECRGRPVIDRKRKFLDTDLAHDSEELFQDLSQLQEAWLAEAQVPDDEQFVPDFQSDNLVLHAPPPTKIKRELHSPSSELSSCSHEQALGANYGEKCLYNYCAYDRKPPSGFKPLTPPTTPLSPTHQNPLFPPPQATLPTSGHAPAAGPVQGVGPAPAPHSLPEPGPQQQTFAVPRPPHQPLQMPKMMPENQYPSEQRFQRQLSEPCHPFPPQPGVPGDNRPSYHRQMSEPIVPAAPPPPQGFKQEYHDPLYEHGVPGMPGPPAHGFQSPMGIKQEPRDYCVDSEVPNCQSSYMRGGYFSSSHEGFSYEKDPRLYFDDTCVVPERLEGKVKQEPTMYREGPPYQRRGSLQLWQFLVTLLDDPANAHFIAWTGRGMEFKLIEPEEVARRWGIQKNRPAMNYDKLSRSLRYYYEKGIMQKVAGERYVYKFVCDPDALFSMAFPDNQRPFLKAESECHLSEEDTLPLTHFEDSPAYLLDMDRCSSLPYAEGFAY
How it was run: as §1

ELF4 = ELF4 (Homo sapiens, UniProt Q99607 1-663)
ELF4, sequence (Q99607 whole entry): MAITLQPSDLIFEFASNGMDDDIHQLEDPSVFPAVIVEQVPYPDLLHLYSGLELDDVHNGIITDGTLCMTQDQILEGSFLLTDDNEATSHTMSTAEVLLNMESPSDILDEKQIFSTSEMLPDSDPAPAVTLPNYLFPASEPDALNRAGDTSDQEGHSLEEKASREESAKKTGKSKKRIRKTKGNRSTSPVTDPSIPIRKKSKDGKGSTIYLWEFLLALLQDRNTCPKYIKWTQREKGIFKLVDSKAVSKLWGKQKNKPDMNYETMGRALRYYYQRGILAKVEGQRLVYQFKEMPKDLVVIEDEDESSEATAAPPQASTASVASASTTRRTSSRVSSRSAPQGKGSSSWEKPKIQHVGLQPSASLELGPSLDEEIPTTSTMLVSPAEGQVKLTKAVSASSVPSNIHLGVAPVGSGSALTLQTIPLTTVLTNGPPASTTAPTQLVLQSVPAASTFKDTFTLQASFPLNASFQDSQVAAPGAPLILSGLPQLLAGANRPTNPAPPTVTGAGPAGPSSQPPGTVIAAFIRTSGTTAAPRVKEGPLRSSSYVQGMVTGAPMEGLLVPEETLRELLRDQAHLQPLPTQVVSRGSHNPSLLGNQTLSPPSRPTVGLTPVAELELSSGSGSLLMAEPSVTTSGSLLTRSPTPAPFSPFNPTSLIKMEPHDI
How it was run: as §1

ETV1 = ETV1 (Homo sapiens, UniProt P50549 1-477)
ETV1, sequence (P50549 whole entry): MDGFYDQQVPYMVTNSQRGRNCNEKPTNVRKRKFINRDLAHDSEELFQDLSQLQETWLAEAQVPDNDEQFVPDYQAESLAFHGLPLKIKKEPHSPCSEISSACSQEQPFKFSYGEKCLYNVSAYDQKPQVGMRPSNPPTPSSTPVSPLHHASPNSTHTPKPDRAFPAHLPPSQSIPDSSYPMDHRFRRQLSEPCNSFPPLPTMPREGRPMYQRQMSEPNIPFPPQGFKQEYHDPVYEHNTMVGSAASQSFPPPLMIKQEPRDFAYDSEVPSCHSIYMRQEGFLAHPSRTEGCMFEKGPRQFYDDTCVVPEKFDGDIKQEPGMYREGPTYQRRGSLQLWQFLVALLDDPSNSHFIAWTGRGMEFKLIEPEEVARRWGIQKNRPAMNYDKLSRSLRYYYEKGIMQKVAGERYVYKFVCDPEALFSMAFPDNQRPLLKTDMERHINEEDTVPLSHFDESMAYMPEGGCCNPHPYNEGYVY
How it was run: as §1

ERF = target: T5, ERF (Homo sapiens, UniProt P50548 1-548)
T5 sequence: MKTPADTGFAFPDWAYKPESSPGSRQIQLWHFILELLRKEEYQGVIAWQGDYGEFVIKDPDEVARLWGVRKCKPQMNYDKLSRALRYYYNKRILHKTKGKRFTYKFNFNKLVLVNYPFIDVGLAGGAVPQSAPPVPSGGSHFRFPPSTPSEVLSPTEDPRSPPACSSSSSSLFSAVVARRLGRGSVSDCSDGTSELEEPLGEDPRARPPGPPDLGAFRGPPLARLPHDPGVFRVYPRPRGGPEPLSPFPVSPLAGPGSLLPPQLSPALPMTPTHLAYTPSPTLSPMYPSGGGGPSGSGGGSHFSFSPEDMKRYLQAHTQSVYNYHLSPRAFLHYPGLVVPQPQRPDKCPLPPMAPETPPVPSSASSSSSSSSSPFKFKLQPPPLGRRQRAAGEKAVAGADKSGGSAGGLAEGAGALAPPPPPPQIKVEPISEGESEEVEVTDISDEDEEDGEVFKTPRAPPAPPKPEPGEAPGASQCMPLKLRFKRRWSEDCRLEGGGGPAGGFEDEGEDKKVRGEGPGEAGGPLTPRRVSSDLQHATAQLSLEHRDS
How it was run: as §1

ETV7 = target: T6, ETV7 (Homo sapiens, UniProt Q9Y603 1-341)
T6 sequence: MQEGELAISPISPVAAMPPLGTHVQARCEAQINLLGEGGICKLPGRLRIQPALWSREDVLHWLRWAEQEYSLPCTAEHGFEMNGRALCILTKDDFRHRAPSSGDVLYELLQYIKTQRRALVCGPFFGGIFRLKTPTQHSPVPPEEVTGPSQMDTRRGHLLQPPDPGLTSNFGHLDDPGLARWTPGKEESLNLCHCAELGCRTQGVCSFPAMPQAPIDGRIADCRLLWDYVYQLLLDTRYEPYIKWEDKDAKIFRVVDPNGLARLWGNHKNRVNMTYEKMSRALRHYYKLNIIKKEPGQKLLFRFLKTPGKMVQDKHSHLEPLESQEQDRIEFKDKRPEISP
How it was run: as §1

ETV3 = target: T7, ETV3 (Homo sapiens, UniProt P41162-2 1-143)
T7 sequence: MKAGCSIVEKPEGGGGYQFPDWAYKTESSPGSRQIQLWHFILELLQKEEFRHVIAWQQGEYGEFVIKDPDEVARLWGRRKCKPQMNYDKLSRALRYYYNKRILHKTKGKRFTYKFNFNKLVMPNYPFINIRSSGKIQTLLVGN
How it was run: as §1

ETV6 = ETV6 (Homo sapiens, UniProt P41212 1-452)
ETV6, sequence (P41212 whole entry): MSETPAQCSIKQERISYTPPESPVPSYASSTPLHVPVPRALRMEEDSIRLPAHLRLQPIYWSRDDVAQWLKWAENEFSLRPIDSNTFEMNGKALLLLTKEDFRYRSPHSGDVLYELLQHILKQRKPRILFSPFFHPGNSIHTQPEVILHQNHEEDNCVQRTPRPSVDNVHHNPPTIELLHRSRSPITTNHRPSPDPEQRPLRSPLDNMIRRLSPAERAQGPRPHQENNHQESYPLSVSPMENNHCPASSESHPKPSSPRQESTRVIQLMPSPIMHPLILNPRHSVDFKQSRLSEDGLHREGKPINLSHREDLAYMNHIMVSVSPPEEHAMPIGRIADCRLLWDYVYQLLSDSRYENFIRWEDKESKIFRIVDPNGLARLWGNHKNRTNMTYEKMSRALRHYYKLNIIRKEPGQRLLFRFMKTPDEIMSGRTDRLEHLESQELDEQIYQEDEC
How it was run: as §1

CAATGG
binding signal (FLI1): 1.14 fold enrichment (6-mer frequency, TF over GST control)
binding signal (ELK1): 1.03 fold enrichment (6-mer frequency, TF over GST control)
binding signal (GABPA): 1.09 fold enrichment (6-mer frequency, TF over GST control)
binding signal (ELF1): 1.03 fold enrichment (6-mer frequency, TF over GST control)
binding signal (SPI1): 1.04 fold enrichment (6-mer frequency, TF over GST control)
binding signal (SPIB): 1.03 fold enrichment (6-mer frequency, TF over GST control)
binding signal (FEV): 1.04 fold enrichment (6-mer frequency, TF over GST control)
binding signal (ETV5): 1.03 fold enrichment (6-mer frequency, TF over GST control)
binding signal (ELF4): 1.02 fold enrichment (6-mer frequency, TF over GST control)
binding signal (ETV1): 1.1 fold enrichment (6-mer frequency, TF over GST control)
binding signal (ERF): 1.03 fold enrichment (6-mer frequency, TF over GST control)
binding signal (ETV7): 1.12 fold enrichment (6-mer frequency, TF over GST control)
binding signal (ETV3): 1.03 fold enrichment (6-mer frequency, TF over GST control)
binding signal (ETV6): 1.04 fold enrichment (6-mer frequency, TF over GST control)
